The labels stand for the following.
T1: UNK ZnF1-3 (human, UniProt Q9C0B0 31-174)
T1 sequence: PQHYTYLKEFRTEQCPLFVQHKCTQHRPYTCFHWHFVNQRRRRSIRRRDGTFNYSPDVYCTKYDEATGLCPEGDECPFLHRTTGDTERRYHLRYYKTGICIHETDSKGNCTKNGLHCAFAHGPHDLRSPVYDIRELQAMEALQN

B1: chr10:33190432:33190433:-_ENSG00000150093_ENST00000302278|hu_mus|hu_hu_hu_mus_True|1_48 (ssRNA)
RNA: GGGAGUUCUACAGUCCGACGAUCUACAUUUUCCAAACCUGCAUGUGAAUAAAACCCUGGCCACAGAGCCCCAAAACUACCCUACUGUGACUAUGGAGCUGCUGCUGUGAGCUUGGUGUUGCAAAAUCCGCCUGAGUCAGUACUCAACAGAGGAUUGAGCAUCA
B2: 17505014_17509309_214_5pUTR_ENSMUSG00000019370_ENSMUST00000019514|mouse|control|control (ssRNA)
RNA: GGGAGUUCUACAGUCCGACGAUCCAUGGCGAGGCACCGGUAUCCGGAGCUCGGGGAUCGAGGUUACUCUGGCGGCGGCAGCAGCUGCAGCAGCUCGAGCUCCGCCGCGCGUCCGCGCCUCCACACUCUUUGCCCGCAGCGCGCCAACAGAGGAUUGAGCAUCA
B3: chr8:80553714:80553715:+_ENSG00000104435_ENST00000220876|hu_mus|motif|central (ssRNA)
RNA: GGGAGUUCUACAGUCCGACGAUCAGCCUCCAGCUUUUUCUGAAUCUCCUCCAGAGACAGGUCUUUCUUCUUUGGAGAAGCGGGAGUUCGUGGAGCUUCUGAGAUGGGAGAUGGUGGCUUCAAGAUCAGCUCAAAAGCCUGGCCCAACAGAGGAUUGAGCAUCA
B4: chr11:100577090:100577091:-_ENSMUSG00000019173_ENSMUST00000107364|mus_hu|motif|central (ssRNA)
RNA: GGGAGUUCUACAGUCCGACGAUCCUGCACUGACCCCACUGUCCCCAUAUACAAGGGUUGGGGGGCAAGAGCAUGUGGCGGCUCCCAGCAAGGGAAAAUGGGAGAGCAGUAGAAAGGGGAGGAAGUGGGAAGAGCAGAAGAUCACAACAGAGGAUUGAGCAUCA
B5: chr1:89687925:89687926:+_ENSMUSG00000026289_ENSMUST00000027512|mus_hu|FALSE|FALSE (ssRNA)
RNA: GGGAGUUCUACAGUCCGACGAUCCCAGGACAGGGCUGCAGGAGCCCAUGUGCUUCUUCUGAGGAGGGCACUGGGGUCCUCCCAGCCCUGAGAGCCCCGUCAGUACUGUGCCCACAGCACAGCUUUGCAUCCUUUGUCCACACUCAACAGAGGAUUGAGCAUCA
B6: chr3:33038425:33038426:-_ENSG00000170266_ENST00000307363|hu_mus|FALSE|FALSE (ssRNA)
RNA: GGGAGUUCUACAGUCCGACGAUCGGUGGGAGGUCAGGCAAGGCGGGGCUGCAAAGUCACCAGCAGGGUACACACAUUCCAGAAAUGUAGCUUCCAUUCUAGCACAACAAAGGUGAUCCGUGUAACCAGAGUAGAGCUGUGCUCCAACAGAGGAUUGAGCAUCA
B7: 105885974_105886094_2527_3pUTR_ENSG00000135966_ENST00000393359|human|control|control (ssRNA)
RNA: GGGAGUUCUACAGUCCGACGAUCCAGCAGCGUGUGAAAGAGUUGCUGGCGGUGGGGUGGGUCUCGGCCCUCGGAGCACCACAGGCAGUAGUCCUCGGCCGCUGCAAAGUCCUGCAGCUCGUGCACCAGGAUAUGCAGCGCCUUCAACAGAGGAUUGAGCAUCA
B8: chr11:30000241:30000242:-_ENSMUSG00000020315_ENSMUST00000011877|mus_hu|FALSE|FALSE (ssRNA)
RNA: GGGAGUUCUACAGUCCGACGAUCUAUUUCCAACACAGCCUCACAAAAUUGAGGAACAGUUUAAAUACUGAGAUCUAAUCUAUAUAAUUUCAUUAAAAAAAAAAUCUGGCCUUCCCUCUGCACCUCAAACUUUUGUAACUUGGACAACAGAGGAUUGAGCAUCA
B9: chr10:112657927:112657928:+_ENSG00000150593_ENST00000280154|hu_hu|motif|central (ssRNA)
RNA: GGGAGUUCUACAGUCCGACGAUCCAGAAAUGCCUUGUACCCAAAACAAGUGCUUAAAAAAAAAAAAAAAAAAAACUUGUGCGGACAACUCUUACAAUUCAGAUAUAUAUUUUUAUAACAUCUAAGACUGCAAGAGUUCUUAUACAACAGAGGAUUGAGCAUCA
B10: chr10:112657927:112657928:+_ENSG00000150593_ENST00000280154|hu_hu|FALSE|FALSE (ssRNA)
RNA: B9 RNA with G82U, G83A
B11: chr17:65740002:65740003:+_ENSG00000130935_ENST00000581375|hu_hu|hu_hu_hu_mus_False|8_8 (ssRNA)
RNA: GGGAGUUCUACAGUCCGACGAUCAACAAAUCUUUCUUCCCUGGACGAACAGGAAGAUUCAUAUUAAAAAAAAUAUAUAUCCAUCAAGUUAGGUGUGGUGGCCACACCUUUACUCCCAGCACUUUGGGAAUAUAAUCUCUGAGUCAACAGAGGAUUGAGCAUCA
B12: chr18:77179482:77179483:+_ENSMUSG00000090000_ENSMUST00000026487|mus_mus|FALSE|FALSE (ssRNA)
RNA: GGGAGUUCUACAGUCCGACGAUCAAGUAUGCUCCAAUCCGGGAGUGCUCCUGCCUCUGAUAAUCUGAUCUACAAGUGCAACUACAAUUAAAAAAAAAAAAAAAUCAGAUAGAUAGAAACUCUGGUUUUAUUGUCAACUUUACUCAACAGAGGAUUGAGCAUCA
B13: chr11:30000241:30000242:-_ENSMUSG00000020315_ENSMUST00000011877|mus_hu|motif|central (ssRNA)
RNA: B8 RNA with U75G, A76G, U80G, A81G

Changes are numbered by the printed parent chain. Whole data set: some 24,000 sequences, median “enrichment r” near 0.99, cut for the highest 2% near 3.7. The full list was thinned out, with the highest values kept by preference.

For the assay, the target named is T1, UNK ZnF1-3. The experiment in a line: nsRBNS (natural sequence RNA bind-n-seq); RBNS binding buffer (assumed for nsRBNS): 25 mM Tris pH 7.5, 150 mM KCl, 3 mM MgCl2, 0.01% Triton X-100, 500 ug/ml BSA, 20 U/ml SUPERase-In, 4 C; UNK is unkempt and MSI1 is Musashi-1; names of the RNAs are library labels; protein concentration not given here; high values mean tight binding.
The molecule B1 showed a binding signal of 1.02 enrichment R. B2 came in with a binding signal of 0.975 enrichment R. Turning to B3, the binding signal stood at 1.22 enrichment R. In turn, B4 returned a binding signal of 1.93 enrichment R. Regarding B5, the binding signal was found to be 0.419 enrichment R. In the case of B6, the binding signal turned out to be 1.42 enrichment R. Then B7, with 0.509 enrichment R; and B8, with 4.16 enrichment R; and B9, with 4.04 enrichment R.

B10 had a binding signal of 3.61 enrichment R. B11 came in with a binding signal of 1.12 enrichment R.

The molecule B12 registered a binding signal of 2.98 enrichment R. Then B13, with 3.58 enrichment R.

The values above are taken from publication PMC12136788.
